Experimental data: paper PMC5700166

The sequences below were run against T1, GST-Aq-NF-kB (Amphimedon queenslandica, UniProt A9Y5G7 2-389) (assay: protein-binding microarray (PBM); PBM: ~300 nM protein, 6 mM HEPES pH 7.8, 80 mM KCl, 0.5 mM EDTA, 0.5 mM EGTA, 6% glycerol, 35 ng/ul poly-dIdC, 1% milk, 1 h, room temperature; Ap Aiptasia and Nv Nematostella (sea anemones) / Co Capsaspora / Aq Amphimedon (sponge) / Dm Drosophila / Hu human; RHD is the Rel homology domain; high values mean tight binding). Conditions: dsDNA, one strand shown.
T1 sequence: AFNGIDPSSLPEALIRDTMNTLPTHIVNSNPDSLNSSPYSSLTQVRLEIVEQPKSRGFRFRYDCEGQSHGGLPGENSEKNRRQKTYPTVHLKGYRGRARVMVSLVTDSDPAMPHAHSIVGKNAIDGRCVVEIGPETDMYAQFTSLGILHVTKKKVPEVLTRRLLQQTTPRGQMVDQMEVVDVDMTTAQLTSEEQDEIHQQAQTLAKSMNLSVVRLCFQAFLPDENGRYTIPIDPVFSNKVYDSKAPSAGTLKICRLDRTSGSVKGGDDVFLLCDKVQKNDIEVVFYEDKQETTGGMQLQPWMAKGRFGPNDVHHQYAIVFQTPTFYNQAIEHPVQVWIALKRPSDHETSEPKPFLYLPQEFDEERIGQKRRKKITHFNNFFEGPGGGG

Compared with “CCGATTAACATCAGTTCCCCCCATGATGTTAATCGGGTCTTGATTCGCTTGACGCTGCTG”, “CCGATTAACATCACGAGTTTCCCTGATGTTAATCGGGTCTTGATTCGCTTGACGCTGCTG” is lower in binding signal: 3.91 z-score for the first, 3.88 z-score for the second.

Compared with “CCGATTAACATCAAGCGTTCCCCTGATGTTAATCGGGTCTTGATTCGCTTGACGCTGCTG”, “CCGATTAACATCAGGGGAGTAAATGATGTTAATCGGGTCTTGATTCGCTTGACGCTGCTG” is lower in binding signal: 4.01 z-score for the first, 3 z-score for the second.

Going from “CCGATTAACATCAAATTTCCCGCTGATGTTAATCGGGTCTTGATTCGCTTGACGCTGCTG” to “CCGATTAACATCAGGAGAACCCCTGATGTTAATCGGGTCTTGATTCGCTTGACGCTGCTG”, the binding signal rises from 5.22 z-score to 5.68 z-score.

Going from “CCGATTAACATCAGGGGAGTTAATGATGTTAATCGGGTCTTGATTCGCTTGACGCTGCTG” to “CCGATTAACATCAACATCCCCCCTGATGTTAATCGGGTCTTGATTCGCTTGACGCTGCTG”, the binding signal rises from 3.63 z-score to 5.23 z-score.

First: CCGATTAACATCAGGCCGTCCCCTGATGTTAATCGGGTCTTGATTCGCTTGACGCTGCTG
Second: CCGATTAACATCACATATTTCCCTGATGTTAATCGGGTCTTGATTCGCTTGACGCTGCTG
The binding signal of the first is higher: 5.74 z-score for the first, 5.18 z-score for the second.

Compared with “CCGATTAACATCACTTGGGAAACTGATGTTAATCGGGTCTTGATTCGCTTGACGCTGCTG”, “CCGATTAACATCACGGGAAACCCTGATGTTAATCGGGTCTTGATTCGCTTGACGCTGCTG” is higher in binding signal: 1.18 z-score for the first, 5.65 z-score for the second.

First: CCGATTAACATCAGGGTATTCCATGATGTTAATCGGGTCTTGATTCGCTTGACGCTGCTG
Second: CCGATTAACATCACAGGGAATTCTGATGTTAATCGGGTCTTGATTCGCTTGACGCTGCTG
The binding signal of the first is higher: 4.83 z-score for the first, 4.62 z-score for the second.

In the case of “CCGATTAACATCAGGGGGAGAGATGATGTTAATCGGGTCTTGATTCGCTTGACGCTGCTG”, the binding signal is reported as 3.54 z-score.
